# Inconclusive results are not listed. Activity calls are given as the source filed them. Rule for the calls: active = hit-call score of the fitted dose curve at least 0.9, where 1 is the maximum; inconclusive = response in the unintended direction; inactive = score below 0.9.
# Tested on: DIO1 (gene 1733)
# Experiment: CCTE_GLTED_hDIO1: CCTE's human Deiodinase 1 (DIO1) Inhibition Assay, Great Lakes Toxicology and Ecology Division (GLTED) Lab (AID 2283987);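 note: isolated human DIO1 enzyme in a cell-free setup rather than cells; enzyme activity read as free iodide liberated from substrate via Sandell-Kolthoff colorimetry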
# Procedure: CCTE_GLTED_hDIO1 is a cell-free, single-readout assay designed to test the inhibitory activity of chemicals toward human iodothyronine Deiodinase type 1 (DIO1) enzyme. Enzyme is incubated in presence of test chemical for 3 hours during which uninhibited enzyme liberates free iodide from substrate. Free iodide is measured in a second step using the Sandell-Kolthoff method.CCTE_GLTED_hDIO1 is the assay component measured from the CCTE_GLTED_hDIO1 assay. It is designed to make measurements of enzyme activity, a form of enzyme reporter, as detected with absorbance signals by spectrophotometry.Data from the assay component CCTE_GLTED_hDIO1 was analyzed into 1 assay endpoint. This assay endpoint, CCTE_GLTED_hDIO1, was analyzed in the positive analysis fitting direction relative to DMSO as the negative control and baseline of activity. Using a type of enzyme reporter, loss-of-signal activity can be used to understand changes in the enzymatic activity as they relate to the gene DIO1. Furthermore, this assay endpoint can be referred to as a primary readout, because the performed assay has only produced 1 assay endpoint. To generalize the intended target to other relatable targets, this assay endpoint is annotated to the 'deiodinase' intended target family, where the subfamily is 'deiodinase Type 1'.
# […] assay, developed at Great Lakes Toxicology and Ecology Division (GLTED) within the EPA's Center for Computational Toxicology and Exposure (CCTE), is designed to test the chemicals' ability to inhibit DIO1. Assay is based on iodide release measured by the Sandell-Kolthoff method and is run in 96-well plate format with assay plates run in triplicate (n=3). The method used for the deiodinase assay was largely based on Renko et al. (2012, 2015). These works describe the utilization of the SK reaction to measure deiodinase-liberated iodide in a 96-well-plate format. The SK reaction is based on the reduction of the yellow-colored cerium IV to the non-colored cerium III by arsenic, with the rate of this reaction increased in the presence of iodide in a concentration-dependent manner (Sandell and Kolthoff, 1937). Iodinated test chemicals can interfere as competitive inhibitors, or if the stock chemical has contaminating free-iodide present. Other chemicals, e.g.: nitrite, iron, and thiocyanate can interfere with the Sandell-Kolthoff reaction (see Sandell and Kolthoff, 1937).
row,Compound,AC50
1,CC(C)(c1cc(Br)c(O)c(Br)c1)c1cc(Br)c(O)c(Br)c1,37.6 µM (active)
2,CN(C[C@@H](CC[N+]12CCC(C3CCCCC3)(CC1)CC2)c1ccc(Cl)c(Cl)c1)C(=O)c1cc(C(F)(F)F)cc(C(F)(F)F)c1,57.6 µM (active)
3,CC(C)(C)c1cc(/C=C2\SC(N)=NC2=O)cc(C(C)(C)C)c1O,3.01 µM (active)
4,CCN(CC)C(=O)c1cc(S(=O)(=O)Cc2ccccc2)c(N2CCC(c3ccccc3)CC2)cc1N(CC)CCN(C)C,40 µM (active)
5,CCCCCCCCCCCC[N+](C)(C)C,83.2 µM (active)
6,O=c1c(-c2ccc(O)cc2)coc2cc(O)cc(O)c12,2.42 µM (active)
7,OC12N=C(c3ccccc3)SC1Cc1cc(Cl)ccc12 (stereo unspecified),21.1 µM (active)
8,CCOC(=O)O[C@H](C)OC(=O)c1ccc2c(c1)cc(C(=O)NC1CCN(C(C)C)CC1)n2Cc1cc(-c2ccc(Cl)s2)on1,97.5 µM (active)
9,CCCCCCCCOC(=O)c1cc(O)c(O)c(O)c1,101 µM (active)
10,NCc1cccc(C2CCN(C(=O)c3ccc(C#Cc4ccccc4F)o3)CC2)c1,88.6 µM (active)
11,CC(C)(C)c1csc(-c2cc3cc(OCc4ccccc4CC(=O)O)ccc3o2)n1,100 µM (active)

# From PubChem BioAssay (EPA / NIEHS)
